Screening results: PubChem BioAssay, National Center for Advancing Translational Sciences (NCATS)
rTrxR1 inhibitor = blocks rat thioredoxin reductase 1; 390,000 compounds, 1% hits; O89049; AID 588453; Potency, µM (highest dose often 114 µM), without a hit: top-dose activity change, negative = inhibition, hits mostly inhibitors; recombinant rTrxR1, NADPH fluorescence consumption, selenite substrate; further: potency means the concentration at half of the fitted maximal effect; nearly all actives have a fitted effect of over 65% in size
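Rat TrxR1 (90 nM in the dispensed reagent) was pre-reduced with 400 uM NADPH for 5 min at room temperature, then incubated with compound for 15 min. After 400 uM selenite was added, NADPH fluorescence (Ex 340/Em 450 nm) was followed for 8 min.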
mIDH1 inhibitor = human IDH1 R132H inhibition. 390,000 compounds, 0.093% hits. Potency, µM (doses to about 76.6 µM), without a hit: at the highest dose activity change, negative = inhibition, actives largely listed as inhibitors. AID 602179. O75874. IDH1-R132H enzyme, NADPH consumption, diaphorase/resazurin fluorescence; further: potency means the concentration at half of the fitted maximal effect; nearly all actives have a fitted effect of over 65% in size
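IDH1-R132H (0.5 ug/mL) preincubated 30 min with compound, then NADPH (0.016 mM) and alpha-KG (2 mM) added; 80 min at RT, pH 7.5. Remaining NADPH coupled via diaphorase/resazurin to fluorescence (540/590 nm); concentration-response curves normalized to no-enzyme control.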
Coupling enz = counter-screen for Giardia aldolase inhibitors: coupling enzyme system; coupling enzyme system counterscreen, AmpLite Red fluorescence; activity change, negative = inhibition, % at 58.2 µM, hits read low; 290,000 compounds, 0.67% hits; in the data active means activity change below about -30%
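First, compound is pin-transferred into glyceraldehyde-3-phosphate coupling-enzyme reagent at 57.5 uM final and held 10 min at RT. Next, substrate, coupling system and AmpLite Red are added. After 20 min RT, fluorescence (525/598 nm) is read.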
Eya2 phos inh = Eya2 (human) phosphatase inhibition | O00167 | recombinant Eya2, OMFP fluorescence dephosphorylation (OMFP is methylfluorescein phosphate) | Potency, µM (titrated, usually from 76.9 µM), for inactives: top-dose activity, negative = inhibition, actives largely listed as inhibitors | 330,000 compounds, 0.006% hits; further: potency means the concentration at half of the fitted maximal effect
Target sequence (O00167 whole entry, looked up): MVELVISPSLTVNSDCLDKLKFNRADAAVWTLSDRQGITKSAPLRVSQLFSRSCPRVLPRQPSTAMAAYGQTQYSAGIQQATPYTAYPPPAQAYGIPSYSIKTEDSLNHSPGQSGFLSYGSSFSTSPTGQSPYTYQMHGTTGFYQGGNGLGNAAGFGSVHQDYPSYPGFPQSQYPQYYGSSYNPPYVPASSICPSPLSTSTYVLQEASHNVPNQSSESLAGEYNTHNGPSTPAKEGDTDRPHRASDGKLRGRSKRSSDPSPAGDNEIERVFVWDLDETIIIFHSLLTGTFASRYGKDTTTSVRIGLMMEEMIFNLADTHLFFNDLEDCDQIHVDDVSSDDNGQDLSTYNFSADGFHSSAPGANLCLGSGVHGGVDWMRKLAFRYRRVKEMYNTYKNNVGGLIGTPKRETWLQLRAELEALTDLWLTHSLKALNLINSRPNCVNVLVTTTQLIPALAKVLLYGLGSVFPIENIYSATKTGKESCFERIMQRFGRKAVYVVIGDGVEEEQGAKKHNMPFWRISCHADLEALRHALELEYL
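Eya2 protein (added as 0.2 uM solution) was preincubated with compound for 10 min at ambient temperature in 50 mM HEPES pH 7.5, 50 mM NaCl, 5 uM MgCl2, 0.05% BSA, 1 mM DTT. OMFP (added at 50 uM) then reacted 10 min; fluorescence read at 485/525 nm.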
TrxR1 substrate = is turned over as a substrate by rat TrxR1. 390,000 compounds, 0.01% hits. purified TrxR1 substrate turnover, NADPH consumption readout. O89049. Potency, µM (doses to about 114 µM), for inactives: at the highest dose activity change, negative = substrate turnover; further: potency means the concentration at half of the fitted maximal effect; nearly all actives have a fitted effect of over 50% in size
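Rat TrxR1, dispensed at 90 nM, was prereduced with 400 uM NADPH (final) for 5 min at ~22 deg C, then incubated with compound 15 min before 400 uM selenite. A first-read NADPH fluorescence drop versus no-compound background flagged substrates.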
An asterisk follows results filed as active; ? = inconclusive; . = not tested or not shown; [ ] = another dose, or the depositor's remark. Sampled rows, rich in hits. Any-hit rate of the full collection: about 1.5%. Unless noted, the call rests on the fitted dose curve; in most records, active means well fitted curve in the direction sought with a large enough effect; inconclusive means small, poorly fitted or top-dose-only effect, or another doubt; inactive means no such curve, though single readings can be large; an effect the other way counts as inactive or inconclusive. On the % scale 0 is the no-effect control and ±100 the full control effect.

SMILES	rTrxR1 inhibitor	mIDH1 inhibitor	Coupling enz	Eya2 phos inh	TrxR1 substrate
CN(C)c1ccc(C(=C2c3ccccc3-c3ccccc32)c2ccc(N(C)C)cc2)cc1	-1%	.	.	.	0%
O=C(C[n+]1csc2ccccc21)c1cccc([N+](=O)[O-])c1	20%	.	.	.	2%
O=C1/C(=C/C=C/c2ccco2)SC(=S)N1NS(=O)(=O)c1ccccc1	45µM*	12%	-5	-28%	-20%
O=C(CCl)N(c1ccccc1)c1ccccc1	?	1%	-1	-1%	9%[57.1 µM]
O=C(Nc1ccccc1)c1ccc2ccccc2n1	21%	12%	1	-24%	0%
Nc1ccc2nc[nH]c2c1	22%[57.1 µM]	13%	-41*	-1%	4%
O=C(NCc1ccco1)c1ccccc1NS(=O)(=O)c1cccs1	-34%	-3%	-1	2%	-2%
CC[N+]1(CC(=O)c2ccc(I)cc2)CCCCC1	10%	.	.	.	5%
CC1=CC(C)(C)NC(=S)N1c1cccc2ccccc12	13%	9%	-3	6%	6%
O=C(O)c1cc2cccc([N+](=O)[O-])c2[nH]1	-6%	.	.	.	-5%
CC(C)Cn1cnc2c(Sc3c([N+](=O)[O-])ncn3C)nc(N)nc21	2µM*	-3%	.	.	-8%
C/C=C1\COC(C(=O)NCc2ccccc2)(C(F)(F)F)C=C1C=C(C)C (centres undefined)	3.2µM*	12%	-1	.	0%
CC(=O)c1cccc2c(O)c(C3=Nc4ccccc4C3=O)[nH]c12	?	-10%	-48*	-1%	-19%
Nc1nc(SCc2ccccc2[N+](=O)[O-])c2ncn(Cc3ccccc3)c2n1	19%	-9%	.	.	-1%
COC(=O)CCC/C=C1/SCC(NC(=O)c2ccccc2)C1=O (centres undefined)	25µM*	9%	1	-1%	4%
C#CCOCCOCCOCCNc1nc(N2CCN(C(=O)[C@H]([C@@H](C)CC)n3cc([C@@H](N)CC(C)C)nn3)CC2)nc(N2CCN(C(=O)[C@H](CCCCN)n3cc([C@@H](N)C(C)CC)nn3)CC2)n1 (some centres undefined)	3%[57.1 µM]	-7%	1	?	11%[57.1 µM]
CC1(C)Cc2c(sc3[nH]c(=S)n(Cc4ccco4)c(=O)c23)CO1	50µM*	4%	11	-2%	-3%
Cc1ccc(NC(=O)N/C=C/c2ccco2)cc1	16µM*	9%	0	-16%	18%
Cc1ccnc(SCc2cc(=O)c(OC(=O)c3ccc(S(=O)(=O)N4CCCC4)cc3)co2)n1	28µM*	-5%	6	-5%	3%
Cc1nc([N+](=O)[O-])cn1CC(O)c1ccc2c(c1)OCO2 (centres undefined)	11%	.	.	.	1%
COCCN1CCn2c(nc3cc(NC(=O)NC4CCCCC4)ccc32)C1	-33%	4%	-31*	-1%	255%
O=C(O)c1ccc2c(c1)C1C=CCC1C(c1ccncc1)N2 (centres undefined)	-2%	3%	-31*	2%	-3%
CCOC(=O)C1(C)Oc2ccccc2C(c2ccc(OC)cc2)=C1C(=O)OC (centres undefined)	6%	16%	1	-14%	-4%
CCCOc1ccc(N2C(=O)CC(N3CCN(c4ccc([N+](=O)[O-])cc4)CC3)C2=O)cc1 (centres undefined)	15%	-2%	0	-4%	-2%
Nc1cccn2c(-c3ccc(Cl)cc3)cnc12	18%[57.1 µM]	5%	-31*	4%	14%
SMILES	rTrxR1 inhibitor	mIDH1 inhibitor	Coupling enz	Eya2 phos inh	TrxR1 substrate
Cc1ccc(S(=O)(=O)Cc2ccc(C(=O)O)o2)cc1	25µM*	7%	1	14%	0%
Nc1ccc2ncccc2c1N	10%	0%	-40*	7%	-1%
O=C1C2C3C=CC(CO)(O3)C2C(=O)N1c1ccccc1-c1ccccc1 (centres undefined)	0.89µM*	0%	-3	-5%	8%
O=C1C(=O)c2ccccc2C(O)=C1CCCCl	9%	2%	-50*	-3%	-8%
CC1CCCCN1C(=O)c1cnn2c1NC(=C1CC1)C=C2C(F)F (centres undefined)	-11%	.	.	.	-2%
Cc1ccc(C)c(NC(=O)c2nc(S(=O)(=O)Cc3ccc(F)cc3)ncc2Cl)c1	1.6µM*	-16%	.	.	3%
N#Cc1ccccc1NC(=S)NC(=O)c1cccs1	2.2µM*	3%	1	1%	-7%
Cc1ccc(CNC(=O)CCCOc2cc(=O)n(C)c3ccccc23)o1	40µM*	6%	0	12%	-4%
O=C(c1ccccc1)c1ccc2nc(-c3ccco3)c(-c3ccco3)nc2c1	2.8µM*	7%	-24	2%	5%[57.1 µM]
O=C(/C=C/c1ccc(Br)o1)NC(c1ccccc1)c1ccccc1	20µM*	7%	0	3%	16%
O=C(Cc1ccc(S(=O)(=O)N2CCOCC2)s1)Nc1ccc2c(c1)CCC2	2%	3%	1	-2%	-8%
CN(C)/[N+]([O-])=N/Oc1cc(F)c([N+](=O)[O-])cc1[N+](=O)[O-]	20µM*	.	.	.	-10%
Cc1ccccc1NC(=O)c1c(C)[nH]c(=S)c(C#N)c1-c1ccco1	?	9%	1	-13%	-7%
Cc1ccc(/C=C/S(=O)(=O)NCC(=O)OCC(=O)Nc2c(F)cccc2F)cc1	32µM*	0%	.	-2%	-3%
O=C(Cn1nc(-c2ccco2)ccc1=O)Nc1ccc(Br)cc1	40µM*	0%	1	-8%	20%
N#C/C(=C\c1cccs1)C(=O)c1ccccc1Cl	13µM*	-4%	0	2%	-6%
CO/N=C(\C)CCN1CCCc2nc(C)c(C)cc21	.	.	0	.	.
C=C[C@@H](C1=CC(=O)C(OC)=C(OC)C1=O)c1ccccc1	.	.	-45*	.	.
COc1ccc(/C=C/c2nccc3ccccc23)cc1OC	-5%	.	.	.	0%
N#C/C(=C/c1ccc(N2CCCCC2)o1)c1cccc(F)c1	7.1µM*	10%	-29	16%	-9%
Cc1[nH]c(-c2ccco2)nc1C(=O)O	18µM*	-1%	1	0%	4%
Cc1ccc(C)c(NC(=O)c2nc(Cl)ccc2Cl)c1	8%	-9%	5	-4%	-4%
CC(=O)c1ccc(NC(=O)c2cnn3c2NC(=C2CC2)C=C3C(F)F)cc1	6%	.	.	.	17%
Nc1c(C(=O)NC2CC2)c2nc3ccccc3nc2n1-c1ccc2c(c1)OCO2	24%[57.1 µM]	-2%	-22	1%	8%[57.1 µM]
CCS(=O)(=O)c1cc([N+](=O)[O-])c(Sc2ccccc2NC(C)=O)s1	8.9µM*	-3%	0	5%	10%[57.1 µM]
O=C(CCC(=O)N1CCCc2ccccc21)N1CCN(S(=O)(=O)c2ccccc2)CC1	13%[57.1 µM]	0%	0	13%	13%[57.1 µM]
O=C(NC(=S)Nc1cccc2cc(O)ccc12)c1ccco1	79µM*	-4%	1	7%	-11%
